S2 tox – cell viability loss in ATXN counter-screen | S2 cells (HEK-293 line with an ATXN2-luciferase reporter) viability, CellTiter-Fluor protease fluorescence, 24 h | Potency, µM (doses to about 56.7 µM), hits mostly cytotoxic | 0.49% of 400,000 active | AID 651635; note: potency is the fitted concentration of half-maximal effect; nearly all actives have a fitted effect of over 40% in size
SW480 rerep – inducers of DNA re-replication in SW480 colon cancer cells. SW480 DNA re-replication, Hoechst DNA content imaging, 48 h. Potency, µM (top dose mostly 46.1 µM), without a hit: top-dose re-replication activation, hits mostly activators. 1.8% of 340,000 active; note: potency is the fitted concentration of half-maximal effect; % of control where 0% means no effect; nearly all actives have a fitted effect of over 55% in size
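Image-based read-out: total Hoechst fluorescence of nuclei (405 nm excitation, 500-530 nm emission), with hits raising the fraction of high-intensity nuclei. SW480 colon cells incubated 48 hr with compounds at 37 C.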
IL1B secr inh – blocks inflammasome-driven IL-1 beta release. THP-1 LPS/ATP IL-1B secretion, AlphaLISA, 16 h; active compounds read low. activity change, % at 57.5 µM. 4.7% of 360,000 active; in the data active = activity change below about -50%; inconclusive = mostly about -30% to -49%; note: % is set by controls: 0 for no effect and ±100 for the full control effect
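Secreted IL-1B measured by AlphaLISA bead assay after 16 h compound exposure of THP-1 cells; compounds (final up to 57.5 uM) added 1 h before LPS (250 ng/mL) and ATP (1.25 mM) stimulation; lower signal means less secretion.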
PINK1 expr mod – modulators of PINK1 expression | PINK1 immunofluorescence, high-content cytometry, 24 h | Potency, µM (doses to about 76.6 µM), without a hit: at the highest dose activation (PINK1 increase), usual class: activators | 0.2% of 410,000 active; active = well fitted activation curve with a large enough effect; inconclusive = small, poorly fitted or top-dose-only effect; cell line not stated here; note: potency is the fitted concentration of half-maximal effect; % of control where 0% means no effect; nearly all actives have a fitted effect of over 65% in size
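Stable cell line treated 24 h with compounds at 5 concentrations (CCCP controls), then fixed and immunostained for PINK1 plus nuclear and cell stains; PINK1 immunofluorescence quantified by laser-scanning microplate cytometry.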
MCF10A rereplic – induces DNA re-replication in MCF 10a normal breast cells. AID 624296. MCF 10A DNA re-replication, Hoechst nuclear intensity, 48 h. 2.9% of 350,000 active. Potency, µM (top dose mostly 46.1 µM), without a hit: at the top dose activity, positive = re-replication, hits mostly activators; note: potency is the fitted concentration of half-maximal effect; % of control where 0% means no effect; nearly all actives have a fitted effect of over 50% in size
ATXN2 expr inh – inhibitors of ATXN2 expression | HEK-293 ATXN2-luciferase reporter, luminescence, 24 h | Potency, µM (series often up to 57 µM), for the others: at the highest dose activity change, negative = inhibition, actives largely listed as inhibitors | 0.72% of 360,000 active | AID 1745845; note: potency is the fitted concentration of half-maximal effect; % is set by controls: 0 for no effect and ±100 for the full control effect; nearly all actives have a fitted effect of over 55% in size
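qHTS (up to 57 uM final) was run with 24 h compound exposure of reporter cells at 37 °C. Each well was multiplexed: SteadyGlo luminescence measured ATXN2-luciferase expression after a fluorogenic Gly-Phe-AFC viability readout (25 uM final).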
* = called active by the depositor; i = inactive; ? = inconclusive; . = not tested or not shown; ! = repeats disagree; [ ] = remark or other dose. This is a sample that favours compounds with a hit; in the whole collection about 7.1% have one here. Unless noted, calls come from the whole dose curve; as a rule, active = well fitted curve in the direction sought with a large enough effect; inconclusive = small, poorly fitted or top-dose-only effect, or another doubt; inactive = no such curve, though single readings can be large; an effect the other way counts as inactive or inconclusive.

SMILES | S2 tox | SW480 rerep | IL1B secr inh | PINK1 expr mod | MCF10A rereplic | ATXN2 expr inh
O=C(NCCN1Cc2ccccc2OC(c2ccccc2F)C1)c1ccco1 (centres undefined) | i | . | . | -1% | . | .
Cc1ccc(S(=O)(=O)N2CCN(c3nc(-c4cncnc4)nc4ccccc34)CC2)cc1 | . | . | . | 0% | . | .
COc1ccccc1-c1ccnc(-n2ncc(C(=O)NCCc3cccnc3)c2C)n1 | i | . | . | -1% | . | .
CC(C)(C)CC(C)(C)c1ccc(O)c(Cc2ccc(Cl)cc2Cl)c1 | 28µM* | 3% | -72* | ? | 30µM*! | 22µM*!
COC(=O)c1c(NC(=O)CSc2n[nH]c(N)n2)sc(C)c1C | i | -3% | -11 | 3% | 14% | -10%
COc1cnc(-c2ccccn2)nc1Sc1c(Cl)cccc1Cl | ? | 15µM* | 33 | -1%[38.3 µM] | ? | ?
CS(=O)(=O)c1ccc2nc(NC(=O)c3ccccc3Cl)sc2c1 | i | -80% | -2 | 2% | 0.82µM* | -9%
CCn1c(SCc2ccc(C#N)cc2)nnc1-c1cccc(Cl)c1 | i | -4% | -73* | 0%[38.3 µM] | -6% | -18%
Cc1ccc(S(=O)(=O)N2CCN(c3nc(-n4cccn4)nc4ccccc34)CC2)cc1 | . | . | . | 3% | . | .
COc1cccc(C2=CC(c3cccs3)n3nnnc3N2)c1 (centres undefined) | i | 5.8µM* | 0 | 4% | 4.1µM* | 28%
N#Cc1cc(C(=O)c2cc(Br)ccc2O)cn(C2CCCCC2)c1=O | ? | ? | -80* | 22µM* | 0% | ?
CCN(CC)S(=O)(=O)c1ccc(O)c(NC(=O)c2cc(-c3cc(OC)c(OC)c(OC)c3)nc3ccccc23)c1 | i | ? | -22 | 13% | 18µM* | -28%
Cc1ccc(Nc2nc(N)nc(CN3CCN(Cc4ccc5c(c4)OCO5)CC3)n2)cc1C | i | 1% | -74* | -1% | 5% | -27%
CC(C)CNS(=O)(=O)c1ccc(CCC(=O)NC2CCCC2)cc1 | i | -61% | 0 | 1% | 1µM* | -22%
COc1ccccc1NC(=O)c1oc2ccccc2c1NC(=O)Cc1cccs1 | i | . | . | 12% | . | -8%
CN(C)/C=C/c1c([N+](=O)[O-])c2ccc(O)cc2n1-c1ccccc1 | ? | ? | -86* | -2% | ? | 0%
CC1=CCC2C(=O)N(c3cccc(C(=O)Nc4ccc(Cl)cc4)c3)C(=O)C2C1 (centres undefined) | i | -1% | -80* | 5% | 5% | -13%
Cc1cc(C(=O)Nc2cccc(-c3nc(CNC(=O)c4cc5ccccc5[nH]4)c(C)o3)c2)c(C)o1 | i | . | . | 1% | . | .
CCc1nc2c(OCc3cccc(OC)c3)cccn2c1N(C)C(=O)c1ccccc1F | ? | . | -14 | 6% | . | -7%
N#Cc1cc2c(nc1SCc1ccccc1)CCCCC2 | i | -2% | 15 | 6% | 4% | 31%
Cc1ccc(CNC(=O)CN2C(=O)CCn3nc(-c4ccccc4)cc32)cc1 | i | . | . | 2% | . | -13%
c1coc(-c2nc3cc4ccccc4cc3nc2-c2ccco2)c1 | . | . | . | -1% | . | .
CCc1ccccc1N(C)C(=O)Cn1cnc2sc(C)c(S(=O)(=O)N3CCN(c4ncccn4)CC3)c2c1=O | ? | . | . | 1% | . | 8%
COCCNC(=O)c1c(N)n(CCCn2ccnc2)c2nc3ccccc3nc12 | . | ? | ? | -1% | 12µM* | -7%
CC(C)CCNC(=O)C(c1ccc(O)cc1)N(C(=O)C1COc2ccccc2O1)c1cccc(O)c1 (centres undefined) | i | -53% | -76* | 0% | 4% | -34%
SMILES | S2 tox | SW480 rerep | IL1B secr inh | PINK1 expr mod | MCF10A rereplic | ATXN2 expr inh
CC1CCN(c2nc3c(S(=O)(=O)c4cccc(Cl)c4)nnn3c3ccsc23)CC1 | i | . | . | 1% | . | -7%
CCOC(=O)/C(=C/C=C/c1ccccc1)NC(=O)c1ccccc1 | i | 0% | -12 | -1% | 3% | -17%[11.3 µM]
O=C1C(Sc2ccccc2)=C[C@@]2(O)CC[C@@H](O)[C@]1(Sc1ccccc1)[C@H]2O | ? | . | -80* | 4% | . | ?
Cn1c2ccccc2c2cc(/C=N/NC(=O)c3cc(O)ccc3O)ccc21 | ? | 13% | -73* | ? | 3.7µM* | -37%
CCn1c(-c2ccccc2F)nc2cc(C(=O)N3CCCC(CO)C3)cc(NC(C)=O)c21 (centres undefined) | i | . | . | 0% | . | .
O=c1[nH]c(C2CCN(S(=O)(=O)/C=C/c3ccccc3)CC2)nc2c1nnn2Cc1ccc(F)cc1 | i | ? | -54* | 3% | 20% | -25%
CCOc1ccccc1NC(=O)CSc1nc2c(oc3ccccc32)c(=O)n1-c1ccc(C)c(C)c1 | i | . | . | 0% | . | -10%
O=C(CC1(O)C(=O)Nc2cc(Cl)cc(Cl)c21)c1ccccc1O (centres undefined) | ? | ? | -80* | 1% | 15µM* | ?
COc1cc(OC)nc(Nc2nc(C(N)c3ccccc3)cs2)n1 (centres undefined) | i | . | -56* | 6% | . | 9%
COc1ccc(NCc2nc3ccccc3n2CCOc2ccc(C)cc2)cc1 | ? | 4% | -95* | ? | 21µM* | ?
Cc1cc(C)c(C(=O)/C=C/c2ccc3c(c2)OCO3)c(=O)[nH]1 | i | ? | -91* | 3% | ? | -15%
O=C(NCC(c1cccnc1)N1CCc2ccccc21)c1ccc(F)cc1 (centres undefined) | . | . | . | -2% | . | .
O=C(O)c1cccc(Nc2nc(-c3ccc([N+](=O)[O-])cc3)nc3ccccc23)c1 | i | -15% | 34 | 1% | 10% | 9%
Cc1ccc(C(C)C)c(OCCNCCc2ccccc2)c1 | ? | ? | -91* | -2% | 13µM* | -9%
CCC1=NN2C(=N)/C(=C/c3cc(C)n(Cc4ccccc4)c3C)C(=O)N=C2S1 | i | -2% | 10 | 1% | ? | -9%
COc1cccc(Cn2c(C)c(CNC3CCCCC3)c(C(=O)O)c2C)c1 | i | . | . | 3% | . | 9%
COc1ccc(OCc2cc(-c3ccc(Cl)cc3)no2)cc1 | i | 1% | 105 | 2% | 22% | 10%
COc1ccc(-c2nc(C#N)c(N3CCCCCC3)o2)cc1 | i | -21% | -63* | . | 14% | -5%
Cc1c(-c2ccccc2)c(-c2ccc(OCCN(C)C)cc2)n2ccccc12 | ? | ? | -59* | -2% | ? | -20%
Cc1ccc2nc(-c3cccs3)c(Nc3c(C)cccc3C)n2c1 | ? | . | . | -1% | . | ?

Screening results: PubChem BioAssay, National Center for Advancing Translational Sciences (NCATS)
